Measured values: a collection of fitness landscapes (doi:10.1126/science.1257360)
Whole data set: some 140,000 sequences, median “enrichment ratio after two sorts for PhoP signalling” near 0, cut for the highest 2% near 11. This is one part of a sample in which the highest values are shown more often than they occur.

B1: PhoQ; a variant is named by its letters at X, in order, P23837 (parent)
chain: MKKLLRLFFPLSLRVRFLLATAAVVLVLSLAYGMVALIGYSVSFDKTTFRLLRGESNLFYTLAKWENNKLHVELPENIDKQSPTMTLIYDENGQLLWAQRDVPWLMKMIQPDWLKSNGFHEIEADVNDTSLLLSGDHSIQQQLQEVREDDDDAEMTHSVAVNVYPATSRMPKLTIVVVDTIPVELKSSYMVWSWFIYVLSANLLLVIPLLWVAAWWSLRPIEALAKEVRELEEHNRELLNPATTRELTSLVRNLNRLLKSERERYDKYRTTLTDLTHSLKTPLXXLQXXLRSLRSEKMSVSDAEPVMLEQISRISQQIGYYLHRASMRGGTLLSRELHPVAPLLDNLTSALNKVYQRKGVNISLDISPEISFVGEQNDFVEVMGNVLDNACKYCLEFVEISARQTDEHLYIVVEDDGPGIPLSKREVIFDRGQRVDTLRPGQGVGLAVAREITEQYEGKIVAGESMLGGARMEVIFGRQHSAPKDE

Variants of: B1
Assay: enrichment ratio after two sorts for PhoP signalling (ratio (wild type AVST 3.29)); higher = more functional
Conditions: with PhoP (E. coli)

| Variant | enrichment ratio |
| --- | --- |
| AGGV | 11.4 |
| AMGV | ≤ 0.25 |
| AEHV | ≤ 0.25 |
| VYHA | ≤ 0.25 |
| ALVG | 1.71 |
| HEES | ≤ 0.25 |
| LAFL | 2.72 |
| AFDH | ≤ 0.25 |
| ACNL | ≤ 0.25 |
| ACVN | 31.5 |
| ACGM | ≤ 0.25 |
| ALVN | 13.7 |
| ACPN | ≤ 0.25 |
| ALQN | ≤ 0.25 |
| ALNL | 1.07 |
| ACTI | 5.16 |
| ACTM | 11.9 |
| ACWM | ≤ 0.25 |
| ACTC | 4.29 |
| ACIM | 30.7 |
| NDFR | 2.54 |
| FPHA | ≤ 0.25 |
| HDNY | ≤ 0.25 |
| QCKR | ≤ 0.25 |
| LDKY | ≤ 0.25 |
| YWPF | ≤ 0.25 |

| Variant | enrichment ratio |
| --- | --- |
| DPVE | ≤ 0.25 |
| NGRY | ≤ 0.25 |
| ACAV | 3.32 |
| ACAE | 15.5 |
| ACAM | 30.7 |
| ACAN | 15.5 |
| ACQN | ≤ 0.25 |
| ATPN | ≤ 0.25 |
| ACRM | ≤ 0.25 |
| YTVN | ≤ 0.25 |
| KCAE | ≤ 0.25 |
| ACAT | 0.287 |
| ACAK | 0.412 |
| ATVN | 19.4 |
| CLIL | ≤ 0.25 |
| RMFK | ≤ 0.25 |
| PFPY | ≤ 0.25 |
| RDQR | ≤ 0.25 |
| IEIS | ≤ 0.25 |
| IVGI | ≤ 0.25 |
| EILP | ≤ 0.25 |
| ACNM | ≤ 0.25 |
| ACVM | 12.1 |
| ACPM | 0.39 |
| PFDF | ≤ 0.25 |
| AKVQ | 2.82 |

| Variant | enrichment ratio |
| --- | --- |
| KKVQ | ≤ 0.25 |
| TKVH | 12.3 |
| TKVI | 30.1 |
| TKVQ | 11.7 |
| HKVH | ≤ 0.25 |
| HKVI | ≤ 0.25 |
| TKVA | 18.4 |
| AKVI | 5.34 |
| TKVK | ≤ 0.25 |
| MKVH | ≤ 0.25 |
| TKVG | 1.43 |
| RIDW | ≤ 0.25 |
| SRWP | ≤ 0.25 |
| PCHL | ≤ 0.25 |
| IMSS | ≤ 0.25 |
| RNRM | ≤ 0.25 |
| QWVH | ≤ 0.25 |
| AEDM | ≤ 0.25 |
| YQHC | ≤ 0.25 |
| MEMA | ≤ 0.25 |
| AKVM | ≤ 0.25 |
| TKVV | 16.7 |
| HKVV | ≤ 0.25 |
| AKVV | 11 |
| TKMA | 20.5 |
| MKVM | ≤ 0.25 |

| Variant | enrichment ratio |
| --- | --- |
| HKMA | ≤ 0.25 |
| TKVM | 36.7 |
| TEIA | 5.22 |
| RVAC | ≤ 0.25 |
| LPRF | ≤ 0.25 |
| VFWD | ≤ 0.25 |
| DAPE | ≤ 0.25 |
| QDDV | ≤ 0.25 |
| KLGH | ≤ 0.25 |
| KSGH | ≤ 0.25 |
| TCGP | 1.63 |
| VEGH | ≤ 0.25 |
| TLGH | 12.5 |
| TCGH | 23.5 |
| TLGP | ≤ 0.25 |
| HFGH | ≤ 0.25 |
| SHSH | 0.368 |
| THSH | 12.3 |
| NHSH | ≤ 0.25 |
| THGH | 13.1 |
| NPCL | ≤ 0.25 |
| WFFE | ≤ 0.25 |
| IMHM | ≤ 0.25 |
| NGPM | ≤ 0.25 |
| PILN | ≤ 0.25 |
| REPM | ≤ 0.25 |

| Variant | enrichment ratio |
| --- | --- |
| FADW | ≤ 0.25 |
| TMTH | 9.92 |
| TMGP | ≤ 0.25 |
| TMGH | 15.3 |
| STKH | ≤ 0.25 |
| KLYL | ≤ 0.25 |
| TTGD | 0.456 |
| MEGV | ≤ 0.25 |
| MNNL | 0.29 |
| MCGV | 13.4 |
| YTGM | ≤ 0.25 |
| MMGV | ≤ 0.25 |
| MNYL | 12 |
| TTGM | 28.6 |
| MCYL | 13 |
| MLYL | 10.2 |
| MEYL | 3.47 |
| DQFA | ≤ 0.25 |
| KQAS | ≤ 0.25 |
| PFKG | ≤ 0.25 |
| NGPW | ≤ 0.25 |
| AAVK | ≤ 0.25 |
| NAHM | ≤ 0.25 |
| MCWM | 16.4 |
| MCCK | ≤ 0.25 |
| MCRM | ≤ 0.25 |

| Variant | enrichment ratio |
| --- | --- |
| MCYI | 27.7 |
| KAHM | ≤ 0.25 |
| MCVA | ≤ 0.25 |
| MCYK | ≤ 0.25 |
| MCWI | 18.3 |
| TAHM | 14.1 |
| MCDS | ≤ 0.25 |
| MCAY | 4.41 |
| LMRM | ≤ 0.25 |
| TVRL | 0.897 |
| LALM | 8.02 |
| FHFV | ≤ 0.25 |
| EESR | ≤ 0.25 |
| ICAM | 17.4 |
| TGGM | ≤ 0.25 |
| KCAM | ≤ 0.25 |
| FDHM | ≤ 0.25 |
| KCGM | ≤ 0.25 |
| MAHM | 14.7 |
| MKAM | ≤ 0.25 |
| ICWM | ≤ 0.25 |
| FVHM | ≤ 0.25 |
| ICGM | ≤ 0.25 |
| THGM | 12.3 |
| MCAM | 12.2 |
